An excerpt weighted towards active compounds, which were near 18% of everything screened.
TDP1 cell CPT – qHTS for Inhibitors of human tyrosyl-DNA phosphodiesterase 1 (TDP1): qHTS in cells in presence of CPT; chicken DT40 Tdp1-/-;hTDP1 cells + 20 nM CPT, ATP luminescence, 48 h; AID 686979, 2013; 420,000 compounds, 12% hits; Potency, µM (series often up to 46.2 µM), without a hit: at the top dose activity change, negative = growth inhibition, most hits filed as inhibitors; also: nearly all actives have a fitted effect of over 55% in size
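Chicken DT40 Tdp1-/- cells stably complemented with human TDP1 were seeded at 400 cells/well in medium containing 20 nM camptothecin, exposed to pin-transferred compounds, and grown at 37 °C for at least 48 hr. Viability was read as ATP luminescence.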
TDP1 inh – qHTS Assay for Inhibitors of Tyrosyl-DNA Phosphodiesterase (TDP1); AID 485290, 2010; 350,000 compounds, 0.28% hits; recombinant TDP1, AlphaScreen DNA substrate cleavage; Potency, µM (doses to about 130 µM), for inactives: top-dose activity change, negative = inhibition, hits mostly inhibitors; also: nearly all actives have a fitted effect of over 40% in size
Target sequence (Q9NUW8 whole entry, looked up): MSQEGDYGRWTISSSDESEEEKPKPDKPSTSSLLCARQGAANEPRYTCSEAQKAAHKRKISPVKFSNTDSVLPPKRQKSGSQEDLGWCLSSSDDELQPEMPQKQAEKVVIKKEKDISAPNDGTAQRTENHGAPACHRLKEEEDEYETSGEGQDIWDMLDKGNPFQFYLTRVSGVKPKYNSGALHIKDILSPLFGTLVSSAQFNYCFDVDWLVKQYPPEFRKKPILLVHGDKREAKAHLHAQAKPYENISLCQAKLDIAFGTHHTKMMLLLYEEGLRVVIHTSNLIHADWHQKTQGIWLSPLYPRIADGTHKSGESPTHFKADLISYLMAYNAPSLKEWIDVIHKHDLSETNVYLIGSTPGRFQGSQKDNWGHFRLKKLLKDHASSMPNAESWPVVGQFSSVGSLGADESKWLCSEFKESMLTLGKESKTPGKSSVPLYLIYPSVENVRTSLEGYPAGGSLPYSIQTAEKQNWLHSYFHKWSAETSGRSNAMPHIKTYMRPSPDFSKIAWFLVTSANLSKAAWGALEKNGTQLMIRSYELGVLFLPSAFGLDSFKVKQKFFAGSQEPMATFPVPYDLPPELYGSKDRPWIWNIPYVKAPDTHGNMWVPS
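Here, a 5' biotin and 3' phosphotyrosine-FITC DNA oligonucleotide reports Tdp1 activity: intact substrate bridges AlphaScreen beads, while cleavage leaves a 3' phosphate and drops signal. All incubations at room temperature.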
PLK1 PBD inh – qHTS for Inhibitors of PLK1-PDB (polo-like kinase 1 - polo-box domain): Primary Screen | Serine/threonine-protein kinase PLK1 (Homo sapiens), P53350 | Plk1 PBD binding of FITC phosphopeptide, fluorescence polarization | Potency, µM, for inactives: max response, negative = inhibition, usual class: inhibitors | 360,000 compounds, 2.8% hits | AID 720504, 2013; also: series mostly up to about 57 µM; nearly all actives have a fitted effect of over 65% in size
TDP1 cell noCPT – qHTS for Inhibitors of human tyrosyl-DNA phosphodiesterase 1 (TDP1): qHTS in cells in absence of CPT; Potency, µM (series often up to 46.2 µM), for inactives: at the highest dose activity change, negative = growth inhibition, actives largely listed as inhibitors; 420,000 compounds, 15% hits; DT40 Tdp1-/- hTDP1 cells, no CPT, ATP luminescence, 48 h; also: nearly all actives have a fitted effect of over 55% in size
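DT40 Tdp1-/-;hTDP1 cells, no CPT (DMSO vehicle only), 400 cells/well; compounds pin-transferred; ≥48 hr, 37 °C; CellTiter-Glo 30 min RT dark, luminescence read.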
GCN5L2 inh – qHTS Assay for Inhibitors of GCN5L2; Potency, µM (doses to about 58.9 µM), inactives show at the highest dose activity change, negative = inhibition, usual class: inhibitors; 390,000 compounds, 0.21% hits; AID 504327, 2011; Histone acetyltransferase KAT2A (Homo sapiens), Q92830; GCN5L2 HAT assay, ThioGlo1 CoA-SH fluorescence
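ThioGlo1-coupled HAT assay: 20nM GCN5L2, 70uM acetyl-CoA, 75uM H3(1-25) peptide, pH 7.5. Fluorescence read at 340/540nm at start and after 20 min at room temperature.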
VDR inh – Inhibitors of the vitamin D receptor (VDR): qHTS; Vitamin D3 receptor (Homo sapiens), P11473; VDR-SRC2-3 peptide fluorescence polarization, 2 h; Potency, µM, for the others: max response, negative = inhibition, hits mostly inhibitors; 400,000 compounds, 0.93% hits; AID 504847, 2011
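After 23 nl compound addition and a short centrifugation, plates sat for 2 hours at ambient temperature; polarization of fluorescence then indicated loss of VDR binding to peptide SRC2-3.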
An asterisk follows results filed as active; u = inconclusive; x = not tested or not shown; ! = not confirmed by another sample; [ ] = dose if it differs, or a comment. Calls follow the shape of the dose curve; as a rule, active = well fitted curve in the direction sought with a large enough effect; inconclusive = small, poorly fitted or top-dose-only effect, or another doubt; inactive = no such curve, though single readings can be large; an effect the other way counts as inactive or inconclusive. % is scaled to controls: 0 for no effect and ±100 for the full control effect; potency is read from the fitted curve at half-maximal effect.

SMILES | TDP1 cell CPT | TDP1 inh | PLK1 PBD inh | TDP1 cell noCPT | GCN5L2 inh | VDR inh
O=C1COc2ccc(-c3cc(-c4ccc(F)cc4)c4c(n3)-c3ccccc3OC4)cc2N1 | 6.51µM* | -4.5% | x | 5.8µM* | -5.9% | -12.0%
COC(=O)CSc1ncnc2c1sc1nc(N3CCOCC3)c3c(c12)CCCC3 | -5.5% | -3.9% | -0.4% | -4.9% | -8.6% | -6.5%
COC(=O)C[C@H]1c2cc(C(F)(F)F)ccc2S(=O)(=O)N1c1ccc(N(C)C)cc1 | 13µM* | x | -10.2% | 10.3µM* | x | -9.5%
COc1ccc(N2CC(C(=O)N3CCN(c4ccccc4)CC3)CC2=O)cc1 (stereo not given) | -28.2% | 2.8% | 1.1% | u | -4.7% | 6.0%
O=C(c1ccccc1)c1ccc(N2CCN(C(=O)c3ccc(F)cc3F)CC2)c(F)c1 | 23.1µM* | x | 1.7% | u | x | x
CC1CCN(C(=O)c2cc3ccccc3cc2O)CC1 | -15.2% | 2.5% | -2.4% | 6.9% | -0.1% | 7.9%
C#CCOCCOCCOCCNc1nc(N2CCN(C(=O)[C@H](CCCCN)n3cc(CN)nn3)CC2)nc(N2CCN(C(=O)[C@H](CCCN=C(N)N)n3cc(C(N)[C@H](C)CC)nn3)CC2)n1 (stereo not given in full) | 1.5% | -0.3% | -5.3% | 2.2% | 0.4% | -11.5%
Cc1ccc([N+](=O)[O-])cc1NC(=O)c1ccc2c(c1)OCO2 | 11.4% | 1.2% | -8.0% | 2.9% | -3.1% | -10.1%
Cn1c(SCC(=O)Nc2ccc(F)cc2)nc2c([nH]c3ccccc32)c1=O | 18.4µM* | 3.1% | -9.2% | u | -10.8% | 0.3%
COc1ccc(-n2cnc3cc(C(=O)NCCC4=CCCCC4)ccc32)cc1 | 18.4µM* | 4.7% | x | u | -5.6% | 23.2%
Cc1ccc(S(=O)(=O)N2CCC(=O)N(CCOC(=O)Nc3ccc(F)cc3)CC2)cc1 | u | 2.6% | -0.8% | u | 1.0% | -13.7%
COc1ccc(CCN2CC(O)=C(c3nc(C)cs3)C2=N)cc1OC | -1.3% | 2.1% | -5.7% | -13.3% | -29.8% | -16.4%
COc1ccc(C(N)=O)cc1NC(=O)CC(O)(C(F)(F)F)C(F)(F)F | 14.6µM* | 3.3% | -4.5% | u | 0.1% | 2.4%
COc1ccc(C2CC(O)(c3ccccc3)Oc3c(C)ccc(C(C)C)c32)cc1 (stereo not given) | x | 12.1% | x | x | x | -8.4%
Cc1cc(C(=O)N/N=C/c2cc(N=Nc3ccccc3)ccc2O)n[nH]1 | 5.8µM* | -1.1% | -4.8% | 6.51µM* | -3.7% | -5.3%
O=C(Nc1ccccc1)C(=O)Nc1ccc2c(c1)N(C(=O)C1CC1)CCC2 | 20.6µM* | 3.6%[0.505 µM] | 0.1% | 23.1µM* | -20.9% | -3.6%
CC(C)(C)C1CCN2CCC[C@](c3ccccc3)(C1)C2OCCCO (stereo not given in full) | u | x | 3.3% | u | x | x
O=S(=O)(Nc1ccc(N2CCCCC2)cc1)c1ccc(F)c(F)c1 | u | 8.2% | -8.2% | 14.6µM* | -10.5% | 4.5%
CCOc1ccc(N2CC(c3nc4ccccc4n3Cc3cccc(Cl)c3)CC2=O)cc1 (stereo not given) | u | -1.2% | x | 16.4µM* | -12.5% | -4.3%
CC(Sc1nnc(Nc2ccccc2)s1)C(=O)Nc1nc(-c2ccccc2)cs1 (stereo not given) | u | -5.1% | 6.4% | u | -5.4% | -18.2%
Fc1ccc(-c2cn3cc(Cc4ccccc4Cl)sc3n2)cc1 | u | -5.3% | x | u | -10.8% | -1.4%
O=C(NC1CCCCC1)c1ccc2c(c1)sc1nc(-c3ccc(F)cc3)cn12 | 13µM* | 5.2% | x | 14.6µM* | -4.1% | 5.1%
CC(=O)N1CCCc2cc(S(=O)(=O)N3CCCC(C(=O)Nc4cccc(C)c4)C3)ccc21 (stereo not given) | -28.2% | 1.2% | 4.4% | -18.1% | -9.0% | 17.3%
